Inconclusive results are not listed. A number with no mark means an inactive call. The call rests on the fitted dose curve; in most records, active means well fitted cell-killing curve with a large enough effect in the repeat runs; inconclusive means weak or mixed curves, or effect the other way; inactive means flat fitted curve, though single readings scatter.

These results are taken from PubChem BioAssay (Tox21).
On the % scale 0 is the no-effect control and ±100 the full control effect.

A short description of this test: Caspase-3/7 induction in HepG2 cells by small molecules, qHTS cell viability counter screen (AID 1346981). Further: nearly all actives have a fitted effect of over 30% in size. Particulars: CellTiter-Fluor fluorescence, 17 h; series mostly up to 92.4 µM; activity change, negative = cytotoxicity: at the top concentration. The text has this:
U.S. Tox21 Program National Center for Advancing Translational Sciences [NCATS] NIH Chemical Genomics Center [NCGC] U.S. Environmental Protection Agency [EPA] National Institutes of Environmental Health Sciences [NIEHS] National Toxicology Program [NTP] U.S. Food and Drug Administration [FDA] Tox21 Assay Overview: Apoptosis is a process of programmed cell death and plays a central role in the development of multicellular organisms. It is a highly regulated process and induces cell death by activating caspases, which are the members of cysteine aspartic acid-specific protease (caspase) family. Caspases involved in apoptosis are classified by their mechanism of action as initiator caspases (caspase-2, -8, -9 and -10) and executioner caspases (caspase-3, -6, and -7). Inhibition of apoptosis results in number of cancers, autoimmune diseases, inflammatory diseases and viral infection. To identify small molecule compounds that induce apoptosis, a homogeneous, luminescent Caspase-Glo 3/7 assay was used. Wild type HepG2 cells were used to screen Tox21 libraries for identifying caspase-3/7 activity inducers. Also cytotoxicity of the compounds was tested in parallel by measuring the cell viability using CellTiter-Fluor assay system in the same wells.
Tox21 Assay Protocol Summary: HepG2 cells were dispensed at 2,000 per well in 5uL of culture medium into white solid bottom 1536-well plates (Corning Life Sciences, Corning, NY) using a Multidrop Combi (Thermo Scientific, Waltham, MA) dispenser. The assay plates were incubated at 37 C and 5% CO2 for 5hr, and then 23nL of compounds dissolved in DMSO and positive control were transferred using a Pintool station ([…], San Diego, CA). The assay plates were incubated at 37C and 5% CO2 for 17hr. For cytotoxicity read, after 16hr incubation at 37C, 1uL CellTiter-Fluor reagent (Promega Corporation, Madison, WI) was added to each well of the assay plates using Flying Reagent Dispenser (FRD, Aurora Discovery, San Diego, CA). After 1hr incubation at 37C and 5% CO2, the fluorescence signal was quantified using a ViewLux plate reader (PerkinElmer, Shelton, CT).
On the technique in general: qHTS replaces the single test concentration by a dilution series.
With `O=C(N[C@H]1CN2CCC1CC2)c1cc2ccoc2cn1`, the “activity change, negative = cytotoxicity” value was 4.48%.
In the case of `NC1=NC(=O)C(c2ccccc2)O1` (stereo not given) it was 1.7% [at 42.5 µM]; in that of `CN1C[C@@H](NS(=O)(=O)N(C)C)C[C@@H]2c3cccc4c3c(cn4C)C[C@H]21`, -0.765% [at 42.5 µM].
In the case of `CCC(Cl)[N+](=O)[O-]` (stereo not given) it was 0.364%; in that of `COC(=O)C(C)Oc1ccc(Oc2ccc(Cl)cc2Cl)cc1` (stereo not given), 0.7%; in that of `CCc1cc2c(s1)-n1c(C)nnc1CN=C2c1ccccc1Cl`, -1.42% [at 42.5 µM].
`CCC1(c2ccccc2)C(=O)NC(=O)NC1=O`: the “activity change, negative = cytotoxicity” value is -0.979%.
In the case of `CCN(Cc1ccc(Cl)nc1)/C(=C/[N+](=O)[O-])NC` it was -0.261% [at 42.5 µM]; in that of `CC(N)=S`, 0.121%; in that of `O=C1OC(CCN2CCCCC2)OC1(c1ccccc1)c1ccccc1` (stereo not given), 2.05% [at 42.5 µM].
For the compound `CC(Oc1ccc(Oc2ncc(C(F)(F)F)cc2Cl)cc1)C(=O)O` (stereo not given), the “activity change, negative = cytotoxicity” value was -3.13%.
As to `OCCSCSCCO`, the “activity change, negative = cytotoxicity” value is -1.14%.
The same measure for `ClC(Cl)C(Cl)Cl`: -2.91%.
In the case of `CNC(=O)Oc1ccccc1C1OCCO1`, the “activity change, negative = cytotoxicity” value was 5.74%.
The same measure for `CCC(C)(C)c1cc(-n2nc3ccccc3n2)c(O)c(C(C)(C)CC)c1`: 2.84%.
Regarding `C(CCOCC1CO1)COCC1CO1` (stereo not given), the “activity change, negative = cytotoxicity” value is -1.7%.
As to `Fc1cc(Br)ccc1CBr`, the “activity change, negative = cytotoxicity” value is -1.37% [at 42.5 µM].
For the compound `CC1(C)C(=O)NC(=O)NC1=O`, the “activity change, negative = cytotoxicity” value was 3.72%.
With `CC(CC(C#N)(c1ccccc1)c1ccccc1)N(C)C` (stereo not given), the “activity change, negative = cytotoxicity” value was -12%.
With `COC(=O)COc1ccc(Cl)cc1Cl`, the “activity change, negative = cytotoxicity” value was 1.53%.
Turning to `CCC#N`, the “activity change, negative = cytotoxicity” value was 3.86%.
Take `CCN(CC)CCOC(=O)C(C)(c1ccccc1)c1ccccc1`: the “activity change, negative = cytotoxicity” value was -9.98% [at 42.5 µM].
With `C[N+](C)=CCl`, the “activity change, negative = cytotoxicity” value is -1.12%.
In the case of `CN1CCC(O)(c2ccc(F)cc2)C(C(=O)c2ccc(F)cc2)C1` (stereo not given), the “activity change, negative = cytotoxicity” value was 2.02% [at 42.5 µM].
Take `CCCCCCBr`: the “activity change, negative = cytotoxicity” value was 0.0646%.
Turning to `N#Cc1c(Cl)cccc1Cl`, the “activity change, negative = cytotoxicity” value was 5.67%.
As for `ClCC(Cl)(Cl)Cl`, the “activity change, negative = cytotoxicity” value is 2%.
Turning to `Fc1ccc(C2(Cn3cncn3)OC2c2ccccc2Cl)cc1` (stereo not given), the “activity change, negative = cytotoxicity” value was -12%.
Regarding `[As]#[In]`, the “activity change, negative = cytotoxicity” value was 2.69%.
In the case of `COC(C)(C)C` it was 4.42%; in that of `CC1CCC(=O)O1` (stereo not given), -1.37%; in that of `CN(C)CCc1ccc(O)cc1`, 2.1% [at 42.5 µM].
In the case of `C=C(C)CN(CC)c1c([N+](=O)[O-])cc(C(F)(F)F)cc1[N+](=O)[O-]`, the “activity change, negative = cytotoxicity” value was 0.274%.
`C#CCN1C(=O)COc2cc(F)c(N3C(=O)C4=C(CCCC4)C3=O)cc21`: the “activity change, negative = cytotoxicity” value was 5.09%.
As to `CCOP(=S)(OCC)Oc1ncn(-c2ccccc2)n1`, the “activity change, negative = cytotoxicity” value was 3.33%.
For the compound `CNC(=O)Oc1cccc(C(C)C)c1`, the “activity change, negative = cytotoxicity” value is -0.676%.
As to `CCCSP(=O)(OCC)Oc1ccc(Br)cc1Cl` (stereo not given), the “activity change, negative = cytotoxicity” value was -0.759% [at 42.5 µM].
Take `CCCCP(CCCC)CCCC`: the “activity change, negative = cytotoxicity” value was 1.23%.
As for `Cc1cnc[nH]1`, the “activity change, negative = cytotoxicity” value was 3.29%.
In the case of `CCCCc1ccc(O)cc1`, the “activity change, negative = cytotoxicity” value was 4.84%.
